Experiment [1] has as its target Luciferin 4-monooxygenase (Photinus pyralis) (UniProt P08659). The experiment can be described thus: qHTS assay to identify small molecule inhibitors of firefly luciferase (AID 1224835). Also: nearly all actives have a fitted effect of over 25% in size. Also: potency is read from the fitted curve at half-maximal effect. In outline: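 Inhibition of purified Photinus luciferase is measured by luminescence. Substrate levels (D-luciferin, ATP) sit at their KM values. Each compound is tested in a concentration series.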
A general note: Quantitative high-throughput screening tests each substance at several concentrations.

Experiment [2] in a line: qHTS assay to identify small molecule agonists of the constitutive androstane receptor (CAR) signaling pathway - cell viability counter screen (AID 1224836). Also: nearly all actives have a fitted effect of over 45% in size. Also: potency is read from the fitted curve at half-maximal effect. In outline:
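23 h treatment, 37 C, 5% CO2. Cell line: HepG2 stably expressing hCAR with a CYP2B6-2.2kb construct. Co-treatment: PK11195, 0.75 uM final. Read-out: CellTiter-Fluor fluorescence intensity.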

Experiment [3] is described as follows: qHTS assay to identify small molecule antagonists of the constitutive androstane receptor (CAR) signaling pathway - cell viability counter screen (AID 1224837). Also: nearly all actives have a fitted effect of over 45% in size. In a few lines: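 Multiplexed cytotoxicity read-out for the CAR antagonist screen: double-stable HepG2-CYP2B6-hCAR cells co-treated with 50 nM CITCO (final) and compound over 15 concentrations, incubated 23 hr, then assessed by CellTiter-Fluor fluorescence.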

The target of experiment [4] is Nuclear receptor subfamily 1 group I member 3 (Homo sapiens) (UniProt Q14994). The experiment can be described thus: qHTS assay to identify small molecule agonists of the constitutive androstane receptor (CAR) signaling pathway (AID 1224839). Also: nearly all actives have a fitted effect of over 15% in size. In a few lines:
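Compounds tested at 15 concentrations on HepG2 cells stably harbouring hCAR and CYP2B6-2.2kb reporter constructs, co-treated with PK11195 (0.75 uM final), 24 h at 37 C; luminescent reporter signal quantified.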

Experiment [5] concerns the target Thyrotropin receptor (Homo sapiens) (UniProt P16473). The experiment can be described thus: qHTS assay to identify small molecule agonists of the thyroid stimulating hormone receptor (TSHR) signaling pathway (AID 1224843; calls by dose curve; also: nearly all actives have a fitted effect of over 45% in size). In outline: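 Screening of the Tox21 10K collection used HEK293 cells engineered with TSHR at 800 cells per well. After a 30-min room-temperature compound exposure, HTRF cAMP reagents were added and fluorescence recorded 1 h later.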

Experiment [6] is described as follows: qHTS assay to identify small molecule agonists of the hypoxia (HIF-1) signaling pathway - cell viability counter screen (AID 1224844; calls by dose curve; also: nearly all actives have a fitted effect of over 50% in size; also: potency is read from the fitted curve at half-maximal effect). In outline: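 Tox21 10K compounds were added to HRE-bla ME-180 cells (0.5% dialyzed FBS) and incubated 17 hrs at 37C; ATP-based CellTiter-Glo luminescence then reported cell viability in the same wells.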
Experiment [7] is described as follows: qHTS assay to identify small molecule agonists of H2AX (AID 1224845; active = well fitted activation curve with a large enough effect in the signal ratio in the repeat runs, not every such curve was filed as active; the % refers to the signal ratio). In a few lines: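 Phospho-H2AX Ser139 measured by HTRF (ex 320 nm; em 665 and 620 nm) after 24 hr antibody incubation. Compounds, 15 concentrations, 0.76% DMSO, were applied to CHO-K1 cells for 3hr at 37C before lysis.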
The nature of experiment [8]: qHTS assay to identify small molecule agonists of the hypoxia (HIF-1) signaling pathway (AID 1224846; active = well fitted activation curve with a large enough effect in the signal ratio in the repeat runs, not every such curve was filed as active; the % refers to the signal ratio). In outline:
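Steps: seed ME-180 HRE-bla cells (2,000/well, 0.5% dialyzed FBS); incubate 5 hrs at 37C; pin-transfer compounds or DMSO; incubate 17 hrs; add LiveBLAzer B/G substrate CCF4-AM; measure reporter activation by FRET.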

Experiment [9] can be described thus: qHTS RealTime-Glo MT Cell Viability Assay in HepG2 cells - 24 hour (AID 1224867). Also: nearly all actives have a fitted effect of over 50% in size. In outline:
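Luminescence read-out: viable HepG2 cells reduce a prosubstrate to a NanoLuc substrate, giving a signal proportional to live cell number. Reads taken at 0, 8, 16, 24, 32 and 40 h of compound exposure at 37 C.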

A short description of experiment [10]: A CellTox Green Cytotoxicity Assay to monitor cytotoxicity in HEK293 cells - 0 hour (AID 1224869). Also: nearly all actives have a fitted effect of over 50% in size. In a few lines: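 Cytotoxicity was tracked continuously in HEK293 cells by a DNA-binding dye excluded from viable cells. Compounds were transferred in DMSO 5 h after seeding; fluorescence was recorded at intervals up to 40 h.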
Experiment [11] is described as follows: qHTS RealTime-Glo MT Cell Viability Assay in HepG2 cells - 40 hour (AID 1224870). Also: nearly all actives have a fitted effect of over 50% in size. Also: potency is read from the fitted curve at half-maximal effect. In outline: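 Real-time viability: cells seeded at 600 per well together with NanoLuc and cell-permeant prosubstrate, compounds added after 5 h incubation. Luminescence tracked at 0, 8, 16, 24, 32 and 40 h of exposure.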
A short description of experiment [12]: qHTS assay to identify small molecule antagonists of the estrogen related receptor signaling pathway with the pleiotropic PPARgamma coactivator (PGC) from Tox21 10K library - cell viability counter screen (AID 1224840; active = well fitted cell-killing curve with a large enough effect in the repeat runs, not every such curve was filed as active; also: nearly all actives have a fitted effect of over 40% in size; also: potency is read from the fitted curve at half-maximal effect). In a few lines:
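Step one, plate 2,000 PGC/ERR cells per well; step two, incubate 6 h at 37 C/5% CO2; step three, pin-transfer compounds; step four, incubate 17.5 h; step five, add CellTiter-Fluor and read fluorescence after 30 min.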

Experiment [13] can be described thus: qHTS assay to identify small molecule agonists of H2AX - cell viability counter screen (AID 1224847; calls by dose curve; also: top concentration of the series differs between compounds; nearly all actives have a fitted effect of over 30% in size). In a few lines:
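Compounds tested at 15 concentrations were incubated 3 hr at 37C with wild-type CHO-K1 cells; cellular ATP-based luminescence (CellTiter-Glo) indicated viability.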

Experiment [14] in a line: qHTS RealTime-Glo MT Cell Viability Assay in HEK293 cells - 32 hour (AID 1224868). Also: nearly all actives have a fitted effect of over 50% in size. Also: potency is read from the fitted curve at half-maximal effect. In outline:
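Nonlytic real-time viability readout: viable cells convert prosubstrate to NanoLuc substrate, giving luminescence proportional to live cell number. HEK293, 600 cells/well, compound added after 5 h, continuous culture at 37 C.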

In experiment [15] the target is Nuclear receptor subfamily 1 group I member 3 (Homo sapiens) (UniProt Q14994). The experiment can be described thus: qHTS assay to identify small molecule antagonists of the constitutive androstane receptor (CAR) signaling pathway (AID 1224838). Also: nearly all actives have a fitted effect of over 40% in size. Also: potency is read from the fitted curve at half-maximal effect. In a few lines: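 Compounds were titrated across 15 concentrations onto HepG2 cells double-stably expressing hCAR and a CYP2B6-2.2kb reporter, together with 50 nM CITCO (final). After 24 h at 37 C, luciferase activity was measured by luminescence.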
Nuclear receptor subfamily 1 group I member 3 (Homo sapiens), sequence (Q14994 whole entry, looked up): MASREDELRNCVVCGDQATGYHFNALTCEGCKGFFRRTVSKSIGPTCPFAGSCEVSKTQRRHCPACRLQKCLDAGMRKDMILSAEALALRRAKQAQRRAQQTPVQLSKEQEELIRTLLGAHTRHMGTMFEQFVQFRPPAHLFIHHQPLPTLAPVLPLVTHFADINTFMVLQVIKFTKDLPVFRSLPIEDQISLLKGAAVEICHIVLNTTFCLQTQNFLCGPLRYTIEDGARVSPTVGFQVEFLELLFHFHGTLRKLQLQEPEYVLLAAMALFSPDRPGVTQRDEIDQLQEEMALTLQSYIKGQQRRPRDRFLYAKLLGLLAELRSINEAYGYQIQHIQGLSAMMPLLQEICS

Experiment [16] in a line: qHTS assay to identify small molecule antagonists of the estrogen related receptor signaling pathway with the pleiotropic PPARgamma coactivator (PGC) from Tox21 10K library (AID 1224841; call rule not given here; also: potency is read from the fitted curve at half-maximal effect). In a few lines:
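Antagonism in this quantitative HTS is taken from loss of luciferase signal in PGC/ERR cells. Cells (2,000/well) are treated with compounds in DMSO after a 6 h settling period and read by One-Glo luminescence after 18 h.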

Experiment [17] in a line: qHTS assay to identify small molecule agonists of the estrogen related receptor signaling pathway with the pleiotropic PPARgamma coactivator (PGC) from Tox21 10K library (AID 1224842). Also: nearly all actives have a fitted effect of over 15% in size. Also: potency is read from the fitted curve at half-maximal effect. In a few lines: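 Luminescence from One-Glo (30 min, room temperature) measured after PGC/ERR cells had 18 h at 37 C with pinned compound (23 nL in DMSO). Cells had been seeded at 2,000 per well and pre-incubated 6 h.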

Experiment [18] can be described thus: qHTS assay to identify small molecule agonists of the estrogen related receptor (ERR) signaling pathway from Tox21 library (AID 1224849; calls by dose curve; also: nearly all actives have a fitted effect of over 15% in size). Particulars: ERR reporter cell line, ONE-Glo luciferase, 18 h; at 92.4 µM (top of the series) unless noted. In a few lines: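 Agonist signal is luciferase luminescence from an ERR reporter cell line treated 18 h at 37 C with DMSO-dissolved compounds, read 30 min after ONE-Glo addition at room temperature.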

Experiment [19] can be described thus: qHTS assay to identify small molecule antagonists of the estrogen related receptor (ERR) signaling pathway from Tox21 library (AID 1224848). Also: nearly all actives have a fitted effect of over 50% in size. Also: potency is read from the fitted curve at half-maximal effect. In a few lines:
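Antagonist-mode screen of the Tox21 10K library in an NTP-provided ERR reporter cell line; 18 h compound exposure at 37 C, luminescence measured with ONE-Glo.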

A number with no mark means an inactive call. Records with an inconclusive call do not appear. Active and inactive are the calls of the source. Unless noted, calls follow the shape of the dose curve; as a rule, active = well fitted curve in the direction sought with a large enough effect in the repeat runs; inconclusive = weak or mixed curves; inactive = no such curve, though single readings can be large; an effect the other way counts as inactive or inconclusive.

We go through 7 compounds from PubChem BioAssay (Tox21).
% is scaled to controls: 0 for no effect and ±100 for the full control effect.

Luciferin 4-monooxygenase (Photinus pyralis), sequence (P08659 whole entry, looked up): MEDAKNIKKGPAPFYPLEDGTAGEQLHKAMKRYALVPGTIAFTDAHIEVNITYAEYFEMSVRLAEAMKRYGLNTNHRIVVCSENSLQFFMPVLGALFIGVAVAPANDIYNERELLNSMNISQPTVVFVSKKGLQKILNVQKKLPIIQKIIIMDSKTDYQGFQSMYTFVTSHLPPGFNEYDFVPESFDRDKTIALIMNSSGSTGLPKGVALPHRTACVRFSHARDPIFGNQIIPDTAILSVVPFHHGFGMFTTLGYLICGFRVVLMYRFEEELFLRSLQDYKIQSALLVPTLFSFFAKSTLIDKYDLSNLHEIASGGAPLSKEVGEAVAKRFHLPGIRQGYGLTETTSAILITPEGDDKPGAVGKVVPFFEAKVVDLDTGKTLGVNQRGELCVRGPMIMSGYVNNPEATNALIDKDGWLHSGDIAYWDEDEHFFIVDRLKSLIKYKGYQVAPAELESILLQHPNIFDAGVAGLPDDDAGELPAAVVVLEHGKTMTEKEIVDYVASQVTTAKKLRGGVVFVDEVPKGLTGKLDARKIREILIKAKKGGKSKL
Thyrotropin receptor (Homo sapiens), sequence (P16473 whole entry, looked up): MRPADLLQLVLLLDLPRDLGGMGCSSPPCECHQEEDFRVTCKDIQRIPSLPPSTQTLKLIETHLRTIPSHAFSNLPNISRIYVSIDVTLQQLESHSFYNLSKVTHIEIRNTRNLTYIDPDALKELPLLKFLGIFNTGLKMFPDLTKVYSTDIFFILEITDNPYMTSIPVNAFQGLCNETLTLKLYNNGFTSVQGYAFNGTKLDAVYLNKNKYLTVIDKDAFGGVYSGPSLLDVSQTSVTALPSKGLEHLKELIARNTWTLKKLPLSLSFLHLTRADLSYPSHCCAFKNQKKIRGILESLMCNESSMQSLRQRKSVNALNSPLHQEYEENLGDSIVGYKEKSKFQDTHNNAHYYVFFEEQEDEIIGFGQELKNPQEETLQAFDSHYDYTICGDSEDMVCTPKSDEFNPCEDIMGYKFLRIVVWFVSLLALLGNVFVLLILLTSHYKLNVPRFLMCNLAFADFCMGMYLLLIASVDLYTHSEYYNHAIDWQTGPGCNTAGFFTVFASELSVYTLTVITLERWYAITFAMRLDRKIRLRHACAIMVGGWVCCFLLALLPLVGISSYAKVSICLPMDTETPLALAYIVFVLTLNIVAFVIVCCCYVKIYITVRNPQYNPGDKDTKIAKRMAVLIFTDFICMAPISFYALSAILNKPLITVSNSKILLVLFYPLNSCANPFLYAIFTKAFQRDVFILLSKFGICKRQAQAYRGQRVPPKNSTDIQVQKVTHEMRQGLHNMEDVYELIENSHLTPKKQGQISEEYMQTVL

Regarding `CC(=O)[C@H]1CC[C@H]2[C@@H]3C=CC4=CC(=O)CC[C@@]4(C)[C@@H]3CC[C@]12C`, the Potency result in experiment [1], in experiment [2], in experiment [3], in [4], in experiment [5] and in experiment [6] was “inactive” throughout. Also, the Potency result in experiment [7], in [9], in experiment [10] and in experiment [11] was “inactive” throughout. Further, the call in [8] was inactive.

As to `CNC(=S)NC`, the Potency result in [1], in experiment [2], in experiment [3], in [4], in experiment [12] and in [5] was “inactive” each time. In addition, the Potency result in experiment [7], in experiment [13], in [9], in experiment [14], in experiment [10] and in experiment [11] was “inactive” throughout. Also, the Potency in [6] was 11 µM (active).

Regarding `O=C(CCCCCCC(=O)Nc1ccccc1)NO`, the Potency result in experiment [1], in experiment [4], in [5], in experiment [13] and in [10] was “inactive” each time. Further, the Potency in experiment [15] is 3.76 µM (active); in [6] it was 1.69 µM (active); in experiment [14], 2.39 µM (active); in experiment [11], 4.77 µM (active). Besides, the compound was called inactive in experiment [8].

For the compound `COc1cc2c(N3CCN(C(=O)Nc4ccc(OC(C)C)cc4)CC3)ncnc2cc1OCCCN1CCCCC1`, the Potency result in experiment [1], in experiment [4], in experiment [16], in [5], in [7] and in experiment [13] was “inactive” throughout. For the same compound, the Potency result in experiment [9] and in experiment [10] was “inactive” each time. The Potency in [15] is 15 µM (active); in experiment [12], 29.8 µM (active); in experiment [17] it was 33.5 µM (active); in experiment [14] it was 9.52 µM (active). For the same compound, in experiment [8], the result was inactive. The activity change, positive = activation in [18] was -32.4% [at 42.5 µM].

Take `CCOC(=O)CC(=O)C(=O)OCC`: the Potency result in [1], in experiment [4], in [12], in experiment [17], in experiment [5] and in experiment [7] was “inactive” each time. The Potency result in [9] and in experiment [11] was “inactive” throughout. Further, the values for the Potency in [16], in experiment [19] and in [14] were 54.5 µM (active), 27.3 µM (active) and 49 µM (active), respectively. The result in experiment [8] was inactive. Also, in experiment [18], the activity change, positive = activation is -57.1%.

Take `C/C=C/C=C/CCCCCCCO`: the Potency result in experiment [1], in [2], in experiment [3], in experiment [5], in [13] and in experiment [9] was “inactive” each time. Moreover, the Potency entry in [14] and in experiment [11] was “inactive” throughout. In addition, in [8], the call was inactive.

With `COC(=O)Nc1nc2ccc(C(=O)c3cccs3)cc2[nH]1`, the Potency was 15.5 µM (active) in experiment [1], 11.9 µM (active) in experiment [2], 3.35 µM (active) in [17] and 0.169 µM (active) in experiment [14]. For the same compound, the Potency result in experiment [15], in experiment [12], in experiment [16], in experiment [5], in experiment [13] and in [19] was “inactive” each time. The Potency result in [9], in experiment [10] and in experiment [11] was “inactive” each time. Besides, the compound was classed as inactive in experiment [8]. In addition, the activity change, positive = activation in [18] was -4.13% [at 42.5 µM].
